# From PubChem BioAssay (NCATS)
# Values joined by “and” are separate entries in the source; they are usually repeats but may differ in a detail not shown here. Equal values may be shown once. Records with an inconclusive call do not appear. Active and inactive are the calls of the source. The call rests on the fitted dose curve; in most records, active means well fitted cell-killing curve with a large enough effect; inconclusive means small, poorly fitted or top-dose-only effect; inactive means no such curve, though single readings can be large or run the other way.
# Experiment: qHTS of pediatric cancer cell lines to identify multiple opportunities for drug repurposing: Confirmatory screen for BT-37 cells (AID 1347117); further: nearly all actives have a fitted effect of over 55% in size
# Conditions: BT-37 pediatric cancer cells, viability; series mostly up to 45.9 µM; activity change, negative = cytotoxic: at the top concentration
# Text: Drug repurposing or repositioning has been offered as a strategy for drug development in oncology programs. This approach has special potential for childhood cancers and other rare or orphan diseases, where the expected return on new drug development has been a disincentive to pharmaceuticals.
# In this project we exploit the poly-pharmacology of drugs to discover new indications via phenotypic screening of a panel of 19 well-characterized cell lines derived from solid tumors seen in children and adolescents. The goal is to identify approved drugs with previously unrecognized anticancer properties that has the potential to reveal new mechanisms and biological processes involved in carcinogenesis or drug resistance. We employed a titration-based paradigm (quantitative high-throughput screening or qHTS), where all compounds were tested at multiple concentrations for their effect on cell viability. Concentration-response curves (CRCs) were derived directly from the primary screen, and both potency and efficacy values were used to identify compounds with robust bioactivity profiles. We screened the NIH Chemical Genomics Center (NCGC) Pharmaceutical Collection (NPC) and Mechanism Interrogation Plate (MIPE) small molecule collections of approved and investigational compounds against these cell lines; and measured metabolically active cells after 48 hours of compound treatment as a proxy for cell viability.
# Assay Submitter: Nathalia J. Martinez, National Center for Advancing Translational Sciences, National Institutes of Health, Rockville, MD, USA; email: natalia.martinez@nih.gov
# [1] Shen, M et al. Quantitative high-throughput phenotypic screening of pediatric cancer cell lines identifies multiple opportunities for drug repurposing. Oncotarget 2017 Dec 19;9(4):4758-4772. PMID 29435139.
# The cells were obtained from University of North Carolina (UNC), Pediatric Preclinical Testing Program (PPT), and Coriell Institute (CI).
# qHTS cell viability assay:
# Cells were assayed in growth media at a density of 500-1,000 cells/well. Five microliters of cells were dispensed into 1,536-well, white, solid-bottom, TC-treated plates (Greiner Bio One) using a multidrop dispenser and incubated at 37 degrees C, 5% CO2, under a humidified atmosphere for 5 hours. Twenty-three nanoliters of compounds and controls (neutral control DMSO or positive control bortezomib at final concentration of 2.3 µM) were subsequently transferred by Kalypsys pintool. For primary screens, the MIPE collection was tested at 11-point dilutions (final concentrations range from 0.78 nM to 46 µM) and the NPC collection at 8-point dilutions (final concentrations range from 0.59 nM to 46 µM). Compounds tested in follow-up screens were assayed at 11-point dilutions. Cells were incubated for 48 hours, followed by addition of 3 µL of CellTiter-Glo (Promega). After a 15 min incubation at room temperature, samples were analyzed for luminescence intensity using a ViewLux High-throughput CCD imager equipped with clear filters.
# Potency means the concentration at half of the fitted maximal effect.
SMILES,Potency,"activity change, negative = cytotoxic"
COc1cc(NCc2ccc3nc(N)nc(N)c3c2C)cc(OC)c1OC,2.61 µM (active),
Nc1[nH]c(=O)ncc1F,,-3.23% (inactive)
Cn1nnc2c(C(N)=O)ncn2c1=O,,-1.43% (inactive)
CC(C)C[C@H](NC(=O)[C@H](CCc1ccccc1)NC(=O)CN1CCOCC1)C(=O)N[C@@H](Cc1ccccc1)C(=O)N[C@@H](CC(C)C)C(=O)[C@@]1(C)CO1,0.0928 µM (active),
CC(C)(C#N)c1cc(Cn2cncn2)cc(C(C)(C)C#N)c1,,0.309% (inactive)
CN(C)c1ccc(C(=C2C=CC(=[N+](C)C)C=C2)c2ccc(N(C)C)cc2)cc1,1.17 µM (active),
CN1CCCC(n2nc(Cc3ccc(Cl)cc3)c3ccccc3c2=O)CC1 (stereo unspecified),23.3 µM (active),
COc1nc(N)nc2c1ncn2[C@@H]1O[C@H](CO)[C@@H](O)[C@@H]1O,18.5 µM (active),
COc1cc2c(Nc3ccc(Br)cc3F)ncnc2cc1OCC1CCN(C)CC1,,1.58% (inactive)
CCC(=O)O[C@]1(C(=O)CCl)[C@@H](C)C[C@H]2[C@@H]3CCC4=CC(=O)C=C[C@]4(C)[C@@]3(F)[C@@H](O)C[C@@]21C,,-4.98% (inactive)
Cc1cccc(N(C)C(=S)Oc2ccc3ccccc3c2)c1,,-15.7% (inactive)
C[C@@H](CN1CC(=O)NC(=O)C1)N1CC(=O)NC(=O)C1,,-11% (inactive)
Nc1nc(F)nc2c1ncn2[C@@H]1O[C@H](CO)[C@@H](O)[C@@H]1O,14.7 µM (active) and 414 nM (active),
CNCC[C@H](Oc1cccc2ccccc12)c1cccs1,,-14% (inactive)
COc1ccc(-c2ccc3cc(C(=O)O)ccc3c2)cc1C12CC3CC(CC(C3)C1)C2,7.37 µM (active),
O=NN(CCCl)C(=O)NC1CCCCC1,,2.26% (inactive)
CCOC(=O)c1ccc(C#Cc2ccc3c(c2)C(C)(C)CCS3)nc1,,-9.25% (inactive)
CO[C@@]12[C@H](COC(N)=O)C3=C(C(=O)C(C)=C(N)C3=O)N1C[C@@H]1N[C@@H]12,0.737 µM (active),

SMILES,Potency,"activity change, negative = cytotoxic"
CC1CC2C3CCC4=CC(=O)C=C[C@]4(C)[C@@]3(F)[C@@H](O)C[C@]2(C)[C@@]1(O)C(=O)CO (stereo partly specified),,-5.75% (inactive)
Oc1c(Cl)cc(Cl)c2cccnc12,18.5 µM (active),
CNS(=O)(=O)CCc1ccc2[nH]cc(C3CCN(C)CC3)c2c1,,-1.3% (inactive)
CC(C)NCC(O)c1ccc(NS(C)(=O)=O)cc1 (stereo unspecified),,2.31% (inactive)
CCOC(=O)[C@H](CCc1ccccc1)N[C@H]1CS[C@H](c2cccs2)CN(CC(=O)O)C1=O,,-8.3% (inactive)
CS(=O)(=O)c1ccc([C@@H](O)[C@@H](CO)NC(=O)C(Cl)Cl)cc1,,2.51% (inactive)
COC(=O)Nc1nc2ccc(S(=O)c3ccccc3)cc2[nH]1 (stereo unspecified),2.08 µM (active),
Nc1nc(N)nc(-c2cc(Cl)ccc2Cl)n1,,-2.43% (inactive)
CCc1c2c(nc3ccc(OC(=O)N4CCC(N5CCCCC5)CC4)cc13)-c1cc3c(c(=O)n1C2)COC(=O)[C@]3(O)CC,0.928 µM (active),
COC(=O)Nc1nc2ccc(Sc3ccccc3)cc2[nH]1,1.85 µM (active),
CC(C)(C)C(=O)OCOP(=O)(COCCn1cnc2c(N)ncnc21)OCOC(=O)C(C)(C)C,3.69 µM (active),
CNNCc1ccc(C(=O)NC(C)C)cc1,,3.48% (inactive)
CNC(=O)c1cc(Oc2ccc(NC(=O)Nc3ccc(Cl)c(C(F)(F)F)c3)cc2)ccn1,23.3 µM (active),
COc1cc([C@@H]2c3cc4c(cc3[C@H](O)[C@H]3COC(=O)[C@H]23)OCO4)cc(OC)c1OC,0.0522 µM (active),
CCC(=O)O[C@]1(C(=O)SCF)[C@H](C)C[C@H]2[C@@H]3C[C@H](F)C4=CC(=O)C=C[C@]4(C)[C@@]3(F)[C@@H](O)C[C@@]21C,,-15.1% (inactive)
C[C@@H]1C[C@H]2[C@@H]3CCC4=CC(=O)C=C[C@]4(C)[C@@]3(Cl)[C@@H](O)C[C@]2(C)[C@@]1(OC(=O)c1ccco1)C(=O)CCl,0.369 µM (active),
Nc1nc(=S)c2[nH]cnc2[nH]1,3.29 µM (active) and 2.93 µM (active),
COc1cc2nc(N3CCCN(C)CC3)nc(NC3CCN(Cc4ccccc4)CC3)c2cc1OC,20.8 µM (active),
